This note sets out measurements from PMC5700166.

Holding throughout (assay): protein-binding microarray (PBM); PBM: ~300 nM protein, 6 mM HEPES pH 7.8, 80 mM KCl, 0.5 mM EDTA, 0.5 mM EGTA, 6% glycerol, 35 ng/ul poly-dIdC, 1% milk, 1 h, room temperature; Ap Aiptasia and Nv Nematostella (sea anemones) / Co Capsaspora / Aq Amphimedon (sponge) / Dm Drosophila / Hu human; RHD is the Rel homology domain; high values mean tight binding
Holding throughout (settings): dsDNA, one strand shown

Test [1] has as its target T1, GST-Ap-NF-kB RHD (Exaiptasia pallida (Aiptasia), UniProt A0A913YAJ5 2-422).
T1 sequence: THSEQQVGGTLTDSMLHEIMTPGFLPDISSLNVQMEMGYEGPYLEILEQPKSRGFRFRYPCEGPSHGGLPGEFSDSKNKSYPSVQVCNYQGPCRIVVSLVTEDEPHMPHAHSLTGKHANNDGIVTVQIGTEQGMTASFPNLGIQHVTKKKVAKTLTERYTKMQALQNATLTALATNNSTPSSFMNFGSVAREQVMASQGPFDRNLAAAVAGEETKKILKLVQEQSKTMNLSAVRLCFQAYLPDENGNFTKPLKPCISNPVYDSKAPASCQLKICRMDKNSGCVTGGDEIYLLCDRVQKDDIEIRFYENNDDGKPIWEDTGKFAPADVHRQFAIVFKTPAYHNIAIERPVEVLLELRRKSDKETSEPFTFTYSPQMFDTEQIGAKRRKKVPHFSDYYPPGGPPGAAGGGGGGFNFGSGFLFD

Test [2] addresses T2, GST-Nv-NF-kB (Cys allele) (Nematostella vectensis, UniProt E5G601 2-411).
T2 sequence: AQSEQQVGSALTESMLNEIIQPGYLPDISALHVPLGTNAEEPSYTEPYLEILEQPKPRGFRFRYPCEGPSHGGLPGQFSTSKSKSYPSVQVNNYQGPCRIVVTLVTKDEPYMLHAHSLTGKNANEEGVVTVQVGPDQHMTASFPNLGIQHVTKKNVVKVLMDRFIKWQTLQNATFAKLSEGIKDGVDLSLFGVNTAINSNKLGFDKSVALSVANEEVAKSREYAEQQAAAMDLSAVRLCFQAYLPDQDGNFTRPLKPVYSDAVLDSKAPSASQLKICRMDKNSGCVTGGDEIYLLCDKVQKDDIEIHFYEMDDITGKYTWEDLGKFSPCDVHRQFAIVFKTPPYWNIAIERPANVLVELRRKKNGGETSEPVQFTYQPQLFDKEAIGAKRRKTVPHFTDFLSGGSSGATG

Test [3] concerns the target T3, GST-Co-NF-kB (Capsaspora owczarzaki, UniProt F1ARL5 200-546).
T3 sequence: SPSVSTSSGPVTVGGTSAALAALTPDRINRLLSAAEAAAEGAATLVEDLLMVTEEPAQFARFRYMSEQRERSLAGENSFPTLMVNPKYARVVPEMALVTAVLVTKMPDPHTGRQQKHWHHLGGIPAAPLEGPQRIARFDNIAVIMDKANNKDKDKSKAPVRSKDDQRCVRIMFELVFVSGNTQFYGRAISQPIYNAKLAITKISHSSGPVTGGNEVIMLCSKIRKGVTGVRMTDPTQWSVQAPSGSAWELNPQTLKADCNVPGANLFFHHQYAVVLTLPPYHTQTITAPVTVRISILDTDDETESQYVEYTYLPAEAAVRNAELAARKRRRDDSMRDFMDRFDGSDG

The target of test [4] is T4, GST-Dm-Relish (Drosophila melanogaster, UniProt Q94527 99-473).
T4 sequence: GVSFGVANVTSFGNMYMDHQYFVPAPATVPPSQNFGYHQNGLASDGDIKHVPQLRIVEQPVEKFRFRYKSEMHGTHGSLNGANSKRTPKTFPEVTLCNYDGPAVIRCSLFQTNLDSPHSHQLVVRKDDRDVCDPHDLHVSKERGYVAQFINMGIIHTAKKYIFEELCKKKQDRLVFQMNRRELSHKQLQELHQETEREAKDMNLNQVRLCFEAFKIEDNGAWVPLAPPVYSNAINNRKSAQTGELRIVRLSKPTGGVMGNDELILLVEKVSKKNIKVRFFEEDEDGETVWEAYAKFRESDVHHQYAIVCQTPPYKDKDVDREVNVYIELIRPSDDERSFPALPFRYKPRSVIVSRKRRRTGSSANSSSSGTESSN

The target in test [5] is T5, GST-Aq-NF-kB (Amphimedon queenslandica, UniProt A9Y5G7 2-389).
T5 sequence: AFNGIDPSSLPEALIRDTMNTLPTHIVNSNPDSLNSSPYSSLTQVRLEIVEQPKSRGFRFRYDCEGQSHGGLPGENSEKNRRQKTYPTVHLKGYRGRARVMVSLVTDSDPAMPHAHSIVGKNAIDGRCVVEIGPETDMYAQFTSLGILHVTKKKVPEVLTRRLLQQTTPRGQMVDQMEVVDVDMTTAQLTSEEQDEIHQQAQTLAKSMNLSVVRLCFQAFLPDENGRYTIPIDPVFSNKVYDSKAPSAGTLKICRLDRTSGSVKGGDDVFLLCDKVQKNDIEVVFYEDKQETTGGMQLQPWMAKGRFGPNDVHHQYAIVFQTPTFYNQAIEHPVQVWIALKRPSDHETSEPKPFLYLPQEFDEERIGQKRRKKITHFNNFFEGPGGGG

For the sequence “CCGATTAACATCAATGGGAAAATTGATGTTAATCGGGTCTTGATTCGCTTGACGCTGCTG”, the binding signal in test [1] turned out to be 1.56 z-score; in test [2], 4.28 z-score; in test [3], 3.46 z-score; in test [4] it was 1.25 z-score; in test [5] it was 3.05 z-score.

Take “CCGATTAACATCAAATGACCCCCTGATGTTAATCGGGTCTTGATTCGCTTGACGCTGCTG”: the binding signal in test [1] amounted to 4.25 z-score; in test [2] it was 2.8 z-score; in test [3], 2.98 z-score; in test [4], 3.27 z-score; in test [5], 4.02 z-score.

As for “CCGATTAACATCAAATTCCCTCGTGATGTTAATCGGGTCTTGATTCGCTTGACGCTGCTG”, the binding signal in test [1] is 3.11 z-score; in test [2], 4.96 z-score; in test [3], 2.32 z-score; in test [4], 3.26 z-score; in test [5], 4.09 z-score.

Turning to “CCGATTAACATCACCAATTTCCCTGATGTTAATCGGGTCTTGATTCGCTTGACGCTGCTG”, the binding signal worked out at 3.3 z-score in test [1]; 4.17 z-score in test [2]; 3.83 z-score in test [3]; 1.84 z-score in test [4]; 3.17 z-score in test [5].

For the sequence “CCGATTAACATCATCCGGGAAAATGATGTTAATCGGGTCTTGATTCGCTTGACGCTGCTG”, the binding signal in test [1] amounted to 2.01 z-score; in test [2], 3.79 z-score; in test [3], 4.53 z-score; in test [4], 1.58 z-score; in test [5], 2.54 z-score.

For “CCGATTAACATCAGAAGATTCCCTGATGTTAATCGGGTCTTGATTCGCTTGACGCTGCTG”, the binding signal in test [1] was 3.38 z-score; in test [2] it was 4.85 z-score; in test [3], 3.43 z-score; in test [4] it was 3.48 z-score; in test [5], 5.19 z-score.

Consider “CCGATTAACATCATTCGGGAAAATGATGTTAATCGGGTCTTGATTCGCTTGACGCTGCTG”, for which the binding signal in test [1] amounted to 1.48 z-score; in test [2], 3.97 z-score; in test [3], 3.01 z-score; in test [4] it was 1.3 z-score; in test [5], 2.01 z-score.

With “CCGATTAACATCAGGGGAAGGGATGATGTTAATCGGGTCTTGATTCGCTTGACGCTGCTG”, the binding signal in test [1] amounted to 4.77 z-score; in test [2], 4.77 z-score; in test [3], 3.96 z-score; in test [4] it was 1.68 z-score; in test [5], 3.89 z-score.

In the case of “CCGATTAACATCACTGTTTTCCCTGATGTTAATCGGGTCTTGATTCGCTTGACGCTGCTG”, the binding signal was determined as 2.63 z-score in test [1]; 4.15 z-score in test [2]; 4.9 z-score in test [3]; 1.62 z-score in test [4]; 3.31 z-score in test [5].

In the case of “CCGATTAACATCAGGGAATTAAATGATGTTAATCGGGTCTTGATTCGCTTGACGCTGCTG”, the binding signal was determined as 2.06 z-score in test [1]; 4.46 z-score in test [2]; 3.84 z-score in test [3]; 2.47 z-score in test [4]; 4.32 z-score in test [5].

Take “CCGATTAACATCAAAACAATCCCTGATGTTAATCGGGTCTTGATTCGCTTGACGCTGCTG”: the binding signal in test [1] amounted to 2.49 z-score; in test [2], 3.19 z-score; in test [3], 1.41 z-score; in test [4], 2.25 z-score; in test [5], 4.66 z-score.

With “CCGATTAACATCAGGGGACACCCTGATGTTAATCGGGTCTTGATTCGCTTGACGCTGCTG”, the binding signal was 5.89 z-score in test [1]; 4.47 z-score in test [2]; 3.91 z-score in test [3]; 7.15 z-score in test [4]; 6.52 z-score in test [5].

With “CCGATTAACATCAGCGAATTCCCTGATGTTAATCGGGTCTTGATTCGCTTGACGCTGCTG”, the binding signal in test [1] came to 3.47 z-score; in test [2], 4.45 z-score; in test [3], 2.15 z-score; in test [4], 2.72 z-score; in test [5], 3.61 z-score.

On to “CCGATTAACATCAGGGGTATACCTGATGTTAATCGGGTCTTGATTCGCTTGACGCTGCTG”, for which the binding signal in test [1] amounted to 4.25 z-score; in test [2], 2.43 z-score; in test [3], 3.98 z-score; in test [4] it was 4.15 z-score; in test [5] it was 4.94 z-score.

For “CCGATTAACATCAAAAACTACCCTGATGTTAATCGGGTCTTGATTCGCTTGACGCTGCTG”, the binding signal in test [1] was determined as 4.12 z-score; in test [2], 3.21 z-score; in test [3], 3.13 z-score; in test [4], 5.43 z-score; in test [5], 4.72 z-score.

As to “CCGATTAACATCAAGGGGGGAGATGATGTTAATCGGGTCTTGATTCGCTTGACGCTGCTG”, the binding signal in test [1] turned out to be 5.84 z-score; in test [2] it was 5.1 z-score; in test [3] it was 6.56 z-score; in test [4] it was 2.93 z-score; in test [5] it was 4.98 z-score.

For “CCGATTAACATCAGGCCCCCCCCTGATGTTAATCGGGTCTTGATTCGCTTGACGCTGCTG”, the binding signal in test [1] stood at 5.7 z-score; in test [2], 4.06 z-score; in test [3], 3.96 z-score; in test [4], 6.13 z-score; in test [5] it was 5.74 z-score.

Take “CCGATTAACATCAAAAAATGCCCTGATGTTAATCGGGTCTTGATTCGCTTGACGCTGCTG”: the binding signal in test [1] came to 2.08 z-score; in test [2], 3.03 z-score; in test [3], 1 z-score; in test [4] it was 3.67 z-score; in test [5] it was 4.05 z-score.

On to “CCGATTAACATCAGGGGACGCACTGATGTTAATCGGGTCTTGATTCGCTTGACGCTGCTG”, for which the binding signal was determined as 4.45 z-score in test [1]; 4.2 z-score in test [2]; 2.19 z-score in test [3]; 5.79 z-score in test [4]; 4.68 z-score in test [5].

As for “CCGATTAACATCAGGGATTCACCTGATGTTAATCGGGTCTTGATTCGCTTGACGCTGCTG”, the binding signal was found to be 5.22 z-score in test [1]; 4.92 z-score in test [2]; 1.03 z-score in test [3]; 9.89 z-score in test [4]; 5.57 z-score in test [5].

Take “CCGATTAACATCAATGGGAATTCTGATGTTAATCGGGTCTTGATTCGCTTGACGCTGCTG”: the binding signal in test [1] is 2.8 z-score; in test [2] it was 4.72 z-score; in test [3] it was 2.98 z-score; in test [4] it was 4.26 z-score; in test [5] it was 3.51 z-score.

Turning to “CCGATTAACATCAATATTTACCCTGATGTTAATCGGGTCTTGATTCGCTTGACGCTGCTG”, the binding signal was found to be 1.68 z-score in test [1]; 3.08 z-score in test [2]; 3.33 z-score in test [3]; 1.66 z-score in test [4]; 2.34 z-score in test [5].

Regarding “CCGATTAACATCAAGTGTTTCCCTGATGTTAATCGGGTCTTGATTCGCTTGACGCTGCTG”, the binding signal in test [1] is 2.2 z-score; in test [2], 3.22 z-score; in test [3], 3.78 z-score; in test [4] it was 4.7 z-score; in test [5] it was 3.79 z-score.

As for “CCGATTAACATCAGGGGTTACCCTGATGTTAATCGGGTCTTGATTCGCTTGACGCTGCTG”, the binding signal worked out at 6.28 z-score in test [1]; 5.58 z-score in test [2]; 4.23 z-score in test [3]; 8.84 z-score in test [4]; 7.71 z-score in test [5].

Consider “CCGATTAACATCAAAGAAGCCCCTGATGTTAATCGGGTCTTGATTCGCTTGACGCTGCTG”, for which the binding signal in test [1] came out at 4.38 z-score; in test [2], 5.52 z-score; in test [3], 1.52 z-score; in test [4], 4.39 z-score; in test [5], 5.13 z-score.

“CCGATTAACATCAGGGATAACCCTGATGTTAATCGGGTCTTGATTCGCTTGACGCTGCTG”: the binding signal came to 3.63 z-score in test [1]; 3.77 z-score in test [2]; 1.82 z-score in test [3]; 4.42 z-score in test [4]; 6.12 z-score in test [5].

On to “CCGATTAACATCAGATTTTTCCCTGATGTTAATCGGGTCTTGATTCGCTTGACGCTGCTG”, for which the binding signal in test [1] came out at 3.33 z-score; in test [2] it was 5.35 z-score; in test [3] it was 5.52 z-score; in test [4], 1.54 z-score; in test [5] it was 5.5 z-score.
